# Source: paper PMC7862700, “An all-to-all approach to the identification of sequence-specific readers for epigenetic DNA modifications on cytosine”
# Columns and labels:
# Test in all cases: DAPPL (digital affinity profiling via proximity ligation, sequencing); 10 mM Tris-HCl pH 7.5, 50 mM NaCl, 1 mM DTT, 4% glycerol, room temperature, 30 min; GST-TFs on glutathione beads, 16-mer random dsDNA library, 0.1% formaldehyde crosslink after washing; high values mean tight binding
# FLI1 = target: T1, FLI1 (Homo sapiens, UniProt Q01543 1-452); conditions: protein: recombinant; tags: N-terminal GST; dsDNA, one strand shown
# T1 sequence: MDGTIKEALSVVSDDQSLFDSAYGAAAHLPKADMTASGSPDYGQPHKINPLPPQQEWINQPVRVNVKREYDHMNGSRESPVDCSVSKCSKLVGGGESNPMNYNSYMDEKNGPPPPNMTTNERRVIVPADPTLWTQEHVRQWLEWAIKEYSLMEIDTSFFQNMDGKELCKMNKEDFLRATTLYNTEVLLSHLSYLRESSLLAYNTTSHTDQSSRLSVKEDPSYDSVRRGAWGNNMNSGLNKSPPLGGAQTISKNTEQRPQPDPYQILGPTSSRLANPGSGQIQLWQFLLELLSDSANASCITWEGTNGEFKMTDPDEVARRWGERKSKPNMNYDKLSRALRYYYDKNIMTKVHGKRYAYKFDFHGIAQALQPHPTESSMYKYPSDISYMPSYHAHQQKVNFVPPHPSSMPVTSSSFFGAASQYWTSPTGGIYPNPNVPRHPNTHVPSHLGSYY
# Method in brief: (§1)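 Human transcription factors fused to GST were expressed in yeast, captured on glutathione beads, given DNA barcodes and pooled with a GST-only negative control. Pools were incubated with 200 nmole of a 16-mer random double-stranded DNA library in Tris/NaCl/DTT/glycerol buffer at room temperature for 30 min. They were then washed, crosslinked with 0.1% formaldehyde, proximity-ligated (BsaI/T4 ligase, 1 h, 37 °C), PCR-amplified and sequenced on an Illumina NextSeq500. Binding signal is each 6-mer's read frequency for a factor divided by its frequency for the GST control.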
# ELK1 = target: T2, ELK1 (Homo sapiens, UniProt P19419 1-428); conditions: protein: recombinant; tags: N-terminal GST; dsDNA, one strand shown
# T2 sequence: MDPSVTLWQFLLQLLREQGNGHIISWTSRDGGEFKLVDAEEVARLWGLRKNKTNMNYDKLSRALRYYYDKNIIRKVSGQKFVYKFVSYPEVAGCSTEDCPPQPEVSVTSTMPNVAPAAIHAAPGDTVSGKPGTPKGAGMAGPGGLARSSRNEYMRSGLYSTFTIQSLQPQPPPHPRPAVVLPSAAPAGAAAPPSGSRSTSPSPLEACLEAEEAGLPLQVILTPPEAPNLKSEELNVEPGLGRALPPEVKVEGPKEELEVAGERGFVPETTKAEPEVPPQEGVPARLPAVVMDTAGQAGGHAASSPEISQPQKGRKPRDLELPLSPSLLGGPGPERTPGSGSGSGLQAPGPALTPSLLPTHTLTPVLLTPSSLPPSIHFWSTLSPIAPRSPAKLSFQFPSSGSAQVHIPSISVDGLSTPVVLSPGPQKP
# Method in brief: as §1
# GABPA = target: T3, GABPA (Homo sapiens, UniProt Q06546 1-454); conditions: protein: recombinant; tags: N-terminal GST; dsDNA, one strand shown
# T3 sequence: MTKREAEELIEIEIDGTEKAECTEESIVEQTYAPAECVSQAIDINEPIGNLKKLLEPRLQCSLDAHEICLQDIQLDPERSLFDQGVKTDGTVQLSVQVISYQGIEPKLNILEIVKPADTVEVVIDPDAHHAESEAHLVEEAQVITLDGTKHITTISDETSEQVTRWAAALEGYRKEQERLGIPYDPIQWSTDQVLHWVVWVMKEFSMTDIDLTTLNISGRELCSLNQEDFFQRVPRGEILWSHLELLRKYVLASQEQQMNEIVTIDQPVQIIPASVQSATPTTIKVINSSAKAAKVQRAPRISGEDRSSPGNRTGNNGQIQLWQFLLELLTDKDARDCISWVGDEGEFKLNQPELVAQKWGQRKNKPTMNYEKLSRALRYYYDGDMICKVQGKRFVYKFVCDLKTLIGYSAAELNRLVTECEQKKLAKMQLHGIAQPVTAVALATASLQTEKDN
# Method in brief: as §1
# ERG = target: T4, ERG (Homo sapiens, UniProt P11308 1-479); conditions: protein: recombinant; tags: N-terminal GST; dsDNA, one strand shown
# T4 sequence: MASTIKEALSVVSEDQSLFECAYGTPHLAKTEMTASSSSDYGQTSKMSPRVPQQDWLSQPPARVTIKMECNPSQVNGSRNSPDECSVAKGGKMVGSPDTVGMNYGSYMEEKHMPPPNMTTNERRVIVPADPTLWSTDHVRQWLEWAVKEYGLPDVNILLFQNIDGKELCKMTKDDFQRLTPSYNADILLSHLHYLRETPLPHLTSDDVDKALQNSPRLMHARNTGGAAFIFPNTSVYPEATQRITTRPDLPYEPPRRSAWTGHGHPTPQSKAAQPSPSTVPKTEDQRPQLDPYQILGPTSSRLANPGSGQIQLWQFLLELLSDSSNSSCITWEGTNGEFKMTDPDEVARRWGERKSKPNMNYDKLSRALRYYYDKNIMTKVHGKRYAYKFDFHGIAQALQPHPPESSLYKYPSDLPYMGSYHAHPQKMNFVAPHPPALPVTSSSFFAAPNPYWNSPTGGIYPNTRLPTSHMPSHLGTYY
# Method in brief: as §1
# ELF1 = ELF1 (Homo sapiens, UniProt P32519 1-619); conditions: protein: recombinant; tags: N-terminal GST; dsDNA, one strand shown
# Method in brief: as §1
# EHF = target: T5, EHF (Homo sapiens, UniProt Q9NZC4 1-300); conditions: protein: recombinant; tags: N-terminal GST; dsDNA, one strand shown
# T5 sequence: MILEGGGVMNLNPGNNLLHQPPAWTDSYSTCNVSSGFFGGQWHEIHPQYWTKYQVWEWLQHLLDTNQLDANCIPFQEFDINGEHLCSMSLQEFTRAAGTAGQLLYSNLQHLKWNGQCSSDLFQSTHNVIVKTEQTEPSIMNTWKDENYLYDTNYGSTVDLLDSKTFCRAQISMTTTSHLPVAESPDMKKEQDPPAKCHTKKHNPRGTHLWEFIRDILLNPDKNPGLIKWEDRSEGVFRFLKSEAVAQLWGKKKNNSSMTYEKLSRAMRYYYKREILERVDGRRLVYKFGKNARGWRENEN
# Method in brief: as §1
# SPI1 = SPI1 (Homo sapiens, UniProt P17947 1-270); conditions: protein: recombinant; tags: N-terminal GST; dsDNA, one strand shown
# Method in brief: as §1
# SPIB = SPIB (Homo sapiens, UniProt Q01892 1-262); conditions: protein: recombinant; tags: N-terminal GST; dsDNA, one strand shown
# Method in brief: as §1
# ELK3 = target: T6, ELK3 (Homo sapiens, UniProt P41970 1-407); conditions: protein: recombinant; tags: N-terminal GST; dsDNA, one strand shown
# T6 sequence: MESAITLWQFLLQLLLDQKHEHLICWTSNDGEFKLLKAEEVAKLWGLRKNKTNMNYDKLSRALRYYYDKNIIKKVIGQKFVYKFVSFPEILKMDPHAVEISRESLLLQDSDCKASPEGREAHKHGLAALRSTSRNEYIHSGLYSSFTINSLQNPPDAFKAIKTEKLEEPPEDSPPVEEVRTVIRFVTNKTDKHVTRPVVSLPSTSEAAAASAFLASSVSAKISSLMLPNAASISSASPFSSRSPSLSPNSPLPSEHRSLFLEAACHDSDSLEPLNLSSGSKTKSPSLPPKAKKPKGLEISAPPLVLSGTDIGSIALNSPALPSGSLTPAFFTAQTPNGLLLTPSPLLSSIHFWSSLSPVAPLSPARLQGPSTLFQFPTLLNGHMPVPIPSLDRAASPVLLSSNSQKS
# Method in brief: as §1
# FEV = target: T7, FEV (Homo sapiens, UniProt Q99581 1-238); conditions: protein: recombinant; tags: N-terminal GST; dsDNA, one strand shown
# T7 sequence: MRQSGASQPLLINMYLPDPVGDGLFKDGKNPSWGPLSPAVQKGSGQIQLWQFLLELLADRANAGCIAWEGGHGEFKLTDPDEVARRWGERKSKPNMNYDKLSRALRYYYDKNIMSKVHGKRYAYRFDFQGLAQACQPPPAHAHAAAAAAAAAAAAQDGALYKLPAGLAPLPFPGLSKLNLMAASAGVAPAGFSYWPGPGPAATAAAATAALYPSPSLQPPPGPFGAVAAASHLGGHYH
# Method in brief: as §1
# ETV5 = ETV5 (Homo sapiens, UniProt P41161 1-510); conditions: protein: recombinant; tags: N-terminal GST; dsDNA, one strand shown
# Method in brief: as §1
# HSF1 = HSF1 (Homo sapiens, UniProt Q00613 1-529); conditions: protein: recombinant; tags: N-terminal GST; chain copies: 3; dsDNA, one strand shown
# Method in brief: as §1
# SPIC = target: T8, SPIC (Homo sapiens, UniProt Q8N5J4 1-248); conditions: protein: recombinant; tags: N-terminal GST; dsDNA, one strand shown
# T8 sequence: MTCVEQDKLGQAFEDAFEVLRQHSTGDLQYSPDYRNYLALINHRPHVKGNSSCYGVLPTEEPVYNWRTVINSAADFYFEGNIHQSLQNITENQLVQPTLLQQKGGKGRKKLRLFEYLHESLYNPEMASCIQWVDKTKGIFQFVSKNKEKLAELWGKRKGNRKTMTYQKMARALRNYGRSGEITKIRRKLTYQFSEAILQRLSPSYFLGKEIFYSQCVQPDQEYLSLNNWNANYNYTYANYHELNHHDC
# Method in brief: as §1
# ELF4 = ELF4 (Homo sapiens, UniProt Q99607 1-663); conditions: protein: recombinant; tags: N-terminal GST; dsDNA, one strand shown
# Method in brief: as §1
# ELK4 = target: T9, ELK4 (Homo sapiens, UniProt P28324-2 1-405); conditions: protein: recombinant; tags: N-terminal GST; dsDNA, one strand shown
# T9 sequence: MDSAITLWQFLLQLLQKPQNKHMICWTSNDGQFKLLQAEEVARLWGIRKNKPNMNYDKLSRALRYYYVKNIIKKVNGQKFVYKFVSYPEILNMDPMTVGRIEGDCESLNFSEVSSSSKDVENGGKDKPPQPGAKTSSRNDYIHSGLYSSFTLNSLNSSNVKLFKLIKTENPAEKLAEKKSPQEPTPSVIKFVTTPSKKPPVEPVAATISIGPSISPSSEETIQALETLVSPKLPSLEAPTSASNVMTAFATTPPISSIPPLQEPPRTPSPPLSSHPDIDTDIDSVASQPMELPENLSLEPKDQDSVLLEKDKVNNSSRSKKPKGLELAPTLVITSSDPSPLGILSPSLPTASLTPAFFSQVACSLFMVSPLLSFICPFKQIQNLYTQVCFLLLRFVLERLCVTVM
# Method in brief: as §1
# ETV2 = target: T10, ETV2 (Homo sapiens, UniProt O00321 1-342); conditions: protein: recombinant; tags: N-terminal GST; dsDNA, one strand shown
# T10 sequence: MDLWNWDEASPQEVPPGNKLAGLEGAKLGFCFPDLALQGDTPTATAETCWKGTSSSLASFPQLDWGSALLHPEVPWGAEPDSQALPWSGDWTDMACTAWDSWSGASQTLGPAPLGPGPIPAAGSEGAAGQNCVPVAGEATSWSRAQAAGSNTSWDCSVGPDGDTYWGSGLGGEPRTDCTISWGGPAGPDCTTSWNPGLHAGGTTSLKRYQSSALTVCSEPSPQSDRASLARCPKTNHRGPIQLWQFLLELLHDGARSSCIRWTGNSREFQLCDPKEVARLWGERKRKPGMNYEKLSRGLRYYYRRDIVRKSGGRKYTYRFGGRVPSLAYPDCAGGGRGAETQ
# Method in brief: as §1
# ELF3 = target: T11, ELF3 (Homo sapiens, UniProt P78545 1-371); conditions: protein: recombinant; tags: N-terminal GST; dsDNA, one strand shown
# T11 sequence: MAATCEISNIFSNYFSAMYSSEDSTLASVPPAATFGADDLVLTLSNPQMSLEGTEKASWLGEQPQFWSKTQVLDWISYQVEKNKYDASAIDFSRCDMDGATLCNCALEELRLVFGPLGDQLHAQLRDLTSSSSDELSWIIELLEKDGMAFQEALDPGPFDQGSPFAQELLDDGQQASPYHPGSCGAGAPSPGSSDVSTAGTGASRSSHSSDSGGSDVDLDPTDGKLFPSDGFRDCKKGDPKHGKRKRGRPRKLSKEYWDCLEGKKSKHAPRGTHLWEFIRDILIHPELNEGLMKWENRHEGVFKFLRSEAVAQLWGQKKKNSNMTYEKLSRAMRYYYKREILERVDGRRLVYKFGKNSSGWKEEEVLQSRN
# Method in brief: as §1
# CRX = CRX (Homo sapiens, UniProt O43186 1-299); conditions: protein: recombinant; tags: N-terminal GST; dsDNA, one strand shown
# Method in brief: as §1
# ETV1 = ETV1 (Homo sapiens, UniProt P50549 1-477); conditions: protein: recombinant; tags: N-terminal GST; dsDNA, one strand shown
# Method in brief: as §1
# Sequence of ELF1 (P32519 whole entry): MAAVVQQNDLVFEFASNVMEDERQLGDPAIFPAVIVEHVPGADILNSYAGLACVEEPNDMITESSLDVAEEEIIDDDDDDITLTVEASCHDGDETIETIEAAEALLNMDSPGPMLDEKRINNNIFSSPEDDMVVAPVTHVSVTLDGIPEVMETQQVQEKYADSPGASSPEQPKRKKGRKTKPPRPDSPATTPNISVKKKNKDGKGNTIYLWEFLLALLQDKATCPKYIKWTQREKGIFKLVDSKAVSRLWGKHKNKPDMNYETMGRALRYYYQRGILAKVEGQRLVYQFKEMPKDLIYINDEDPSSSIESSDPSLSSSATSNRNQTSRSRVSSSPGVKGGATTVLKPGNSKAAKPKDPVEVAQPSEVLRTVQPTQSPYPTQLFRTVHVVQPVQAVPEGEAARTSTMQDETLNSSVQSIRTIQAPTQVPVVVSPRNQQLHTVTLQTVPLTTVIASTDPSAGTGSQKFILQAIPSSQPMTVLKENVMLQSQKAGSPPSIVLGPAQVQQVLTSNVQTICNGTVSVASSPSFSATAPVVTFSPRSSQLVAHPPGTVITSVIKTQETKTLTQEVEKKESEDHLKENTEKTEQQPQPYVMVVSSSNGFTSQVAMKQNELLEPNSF
# Sequence of ELF4 (Q99607 whole entry): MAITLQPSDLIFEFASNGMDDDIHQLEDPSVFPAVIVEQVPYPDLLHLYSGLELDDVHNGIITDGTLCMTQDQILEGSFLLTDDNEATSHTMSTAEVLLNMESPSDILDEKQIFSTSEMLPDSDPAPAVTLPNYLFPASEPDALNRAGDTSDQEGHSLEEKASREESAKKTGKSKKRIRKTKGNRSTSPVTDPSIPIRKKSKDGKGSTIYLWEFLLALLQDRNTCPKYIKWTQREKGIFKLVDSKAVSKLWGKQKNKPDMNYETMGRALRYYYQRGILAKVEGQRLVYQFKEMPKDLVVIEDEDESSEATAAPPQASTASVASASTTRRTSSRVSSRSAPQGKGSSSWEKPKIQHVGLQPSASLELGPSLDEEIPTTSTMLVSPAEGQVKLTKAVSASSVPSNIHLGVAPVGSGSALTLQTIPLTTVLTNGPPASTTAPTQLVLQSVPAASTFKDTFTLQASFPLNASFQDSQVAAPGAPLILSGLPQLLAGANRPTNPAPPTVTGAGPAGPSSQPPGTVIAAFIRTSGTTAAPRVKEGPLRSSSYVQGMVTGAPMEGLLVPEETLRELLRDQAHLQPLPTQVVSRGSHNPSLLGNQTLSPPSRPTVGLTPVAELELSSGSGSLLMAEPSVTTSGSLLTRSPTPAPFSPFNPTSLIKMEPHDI
# Sequence of HSF1 (Q00613 whole entry): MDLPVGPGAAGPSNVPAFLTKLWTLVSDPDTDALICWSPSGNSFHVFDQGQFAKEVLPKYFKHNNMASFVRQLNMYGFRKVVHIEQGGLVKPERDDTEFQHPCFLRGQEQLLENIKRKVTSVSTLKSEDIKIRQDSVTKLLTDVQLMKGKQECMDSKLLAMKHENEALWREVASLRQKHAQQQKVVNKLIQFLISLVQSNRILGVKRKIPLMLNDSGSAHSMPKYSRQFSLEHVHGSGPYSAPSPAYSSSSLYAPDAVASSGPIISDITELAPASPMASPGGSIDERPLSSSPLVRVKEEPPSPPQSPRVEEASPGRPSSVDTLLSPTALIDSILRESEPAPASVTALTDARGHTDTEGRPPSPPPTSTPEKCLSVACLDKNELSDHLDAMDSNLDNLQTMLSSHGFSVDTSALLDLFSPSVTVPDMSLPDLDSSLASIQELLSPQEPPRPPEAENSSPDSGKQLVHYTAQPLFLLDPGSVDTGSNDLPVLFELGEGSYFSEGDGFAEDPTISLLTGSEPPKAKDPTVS
# Sequence of SPIB (Q01892 whole entry): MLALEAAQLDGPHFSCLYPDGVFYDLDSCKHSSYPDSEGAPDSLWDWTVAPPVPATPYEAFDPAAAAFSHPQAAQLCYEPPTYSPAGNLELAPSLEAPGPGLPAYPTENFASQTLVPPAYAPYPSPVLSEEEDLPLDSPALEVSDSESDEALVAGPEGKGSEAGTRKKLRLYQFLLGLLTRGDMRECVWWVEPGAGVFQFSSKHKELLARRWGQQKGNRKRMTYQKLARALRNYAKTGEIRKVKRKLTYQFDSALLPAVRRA
# Sequence of CRX (O43186 whole entry): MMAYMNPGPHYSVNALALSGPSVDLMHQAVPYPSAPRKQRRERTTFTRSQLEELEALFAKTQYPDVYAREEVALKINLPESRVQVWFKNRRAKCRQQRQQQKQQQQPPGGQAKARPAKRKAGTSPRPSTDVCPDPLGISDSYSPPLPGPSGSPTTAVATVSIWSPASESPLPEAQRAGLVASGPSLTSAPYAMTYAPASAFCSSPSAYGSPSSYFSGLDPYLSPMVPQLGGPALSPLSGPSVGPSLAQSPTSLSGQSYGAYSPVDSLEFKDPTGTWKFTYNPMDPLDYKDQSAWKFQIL
# Sequence of ETV1 (P50549 whole entry): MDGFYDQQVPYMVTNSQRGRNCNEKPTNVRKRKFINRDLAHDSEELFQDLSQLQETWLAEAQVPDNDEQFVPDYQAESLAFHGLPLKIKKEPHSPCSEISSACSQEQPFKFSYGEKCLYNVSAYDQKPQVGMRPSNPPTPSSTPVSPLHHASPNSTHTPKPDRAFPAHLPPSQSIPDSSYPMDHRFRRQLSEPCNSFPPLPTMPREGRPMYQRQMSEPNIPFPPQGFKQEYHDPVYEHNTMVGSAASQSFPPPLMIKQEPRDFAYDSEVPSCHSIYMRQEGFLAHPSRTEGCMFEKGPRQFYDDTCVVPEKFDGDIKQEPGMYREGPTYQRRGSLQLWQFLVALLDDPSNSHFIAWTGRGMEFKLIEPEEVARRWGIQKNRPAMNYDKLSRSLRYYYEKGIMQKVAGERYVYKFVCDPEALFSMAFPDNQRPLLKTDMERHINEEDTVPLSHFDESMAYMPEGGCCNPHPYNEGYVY
# Sequence of ETV5 (P41161 whole entry): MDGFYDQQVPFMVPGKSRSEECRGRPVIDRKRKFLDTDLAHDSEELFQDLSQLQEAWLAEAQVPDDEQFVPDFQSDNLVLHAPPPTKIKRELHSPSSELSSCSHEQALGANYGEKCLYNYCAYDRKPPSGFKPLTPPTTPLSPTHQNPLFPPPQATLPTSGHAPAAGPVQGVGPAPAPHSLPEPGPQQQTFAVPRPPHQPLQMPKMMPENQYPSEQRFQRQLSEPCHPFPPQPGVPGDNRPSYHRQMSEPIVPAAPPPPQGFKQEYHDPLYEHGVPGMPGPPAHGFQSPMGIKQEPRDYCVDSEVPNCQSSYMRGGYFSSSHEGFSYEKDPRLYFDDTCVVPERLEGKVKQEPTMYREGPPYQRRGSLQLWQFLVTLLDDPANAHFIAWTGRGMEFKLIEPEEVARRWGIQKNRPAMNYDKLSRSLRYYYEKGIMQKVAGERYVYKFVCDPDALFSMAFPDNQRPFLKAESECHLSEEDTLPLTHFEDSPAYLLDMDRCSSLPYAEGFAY
sequence,measurement,setting,value
GTTTCG,binding signal,FLI1,"1.28 fold enrichment (6-mer frequency, TF over GST control)"
same,binding signal,ELK1,"1.22 fold enrichment (6-mer frequency, TF over GST control)"
same,binding signal,GABPA,"1.22 fold enrichment (6-mer frequency, TF over GST control)"
same,binding signal,ERG,"1.25 fold enrichment (6-mer frequency, TF over GST control)"
same,binding signal,ELF1,"1.27 fold enrichment (6-mer frequency, TF over GST control)"
same,binding signal,EHF,"1.33 fold enrichment (6-mer frequency, TF over GST control)"
same,binding signal,SPI1,"1.25 fold enrichment (6-mer frequency, TF over GST control)"
same,binding signal,SPIB,"1.23 fold enrichment (6-mer frequency, TF over GST control)"
same,binding signal,ELK3,"1.15 fold enrichment (6-mer frequency, TF over GST control)"
same,binding signal,FEV,"1.27 fold enrichment (6-mer frequency, TF over GST control)"
same,binding signal,ETV5,"1.28 fold enrichment (6-mer frequency, TF over GST control)"
same,binding signal,HSF1,"1.44 fold enrichment (6-mer frequency, TF over GST control)"
same,binding signal,SPIC,"1.24 fold enrichment (6-mer frequency, TF over GST control)"
same,binding signal,ELF4,"1.33 fold enrichment (6-mer frequency, TF over GST control)"
same,binding signal,ELK4,"1.34 fold enrichment (6-mer frequency, TF over GST control)"
same,binding signal,ETV2,"1.24 fold enrichment (6-mer frequency, TF over GST control)"
same,binding signal,ELF3,"1.09 fold enrichment (6-mer frequency, TF over GST control)"
same,binding signal,CRX,"1.09 fold enrichment (6-mer frequency, TF over GST control)"
same,binding signal,ETV1,"1.27 fold enrichment (6-mer frequency, TF over GST control)"
